T1: UNK ZnF1-3 (human, UniProt Q9C0B0 31-174)
T1 sequence: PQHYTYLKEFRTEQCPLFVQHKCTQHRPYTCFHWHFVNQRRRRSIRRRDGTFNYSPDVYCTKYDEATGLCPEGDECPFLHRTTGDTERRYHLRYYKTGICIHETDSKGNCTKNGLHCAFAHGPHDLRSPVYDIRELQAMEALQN

B1: chr7:7679991:7679992:-_ENSG00000106399_ENST00000396682|hu_hu|hu_hu_hu_mus_False|18_48 (ssRNA)
RNA: GGGAGUUCUACAGUCCGACGAUCUGGGAUGAAUCUUUUCCAGCUUCCCCACGAAGCACACGGGCCGGUCGAUAUACUGUGGUAACAUGCCGGCGUUGACGCGCGCUUUGGGGAGCUCCAUCAUGUCCUCCAUGAUUCUGCCGCCAACAGAGGAUUGAGCAUCA
B2: chr1:163117127:163117128:-_ENSG00000143248_ENST00000313961|hu_mus|hu_hu_hu_mus_False|38_78 (ssRNA)
RNA: GGGAGUUCUACAGUCCGACGAUCUGCUACAAAGGAUGUAACUCAACUCACAGGGCAUGAUUUCAUAGCCUGACCAGAUGACUACUUGAUUAGCUCCUGAUAAAACUCAGAGCGCACAAAGCGGGGCAGAGAAUCCUUCUCCAUCAACAGAGGAUUGAGCAUCA
B3: chr16:45382771:45382772:-_ENSMUSG00000022661_ENSMUST00000163230|mus_mus|mus_mus_mus_hu_True|8_108 (ssRNA)
RNA: GGGAGUUCUACAGUCCGACGAUCCUGAGUGUUAUUGUAAGACAAAUGGACAGGGAGGGCAUGCUUCUCAAAAAAUGUGAGCUAUUGUCUAAGACUAACAAUAUUUAUCUAGCUAUAAAAAUAAGUUUUAAAUGGACGUUAAGACAACAGAGGAUUGAGCAUCA
B4: chr16:45382771:45382772:-_ENSMUSG00000022661_ENSMUST00000163230|mus_mus|mus_mus_mus_hu_True|8_48 (ssRNA)
RNA: B3 RNA with A27G, G30C, U31A, A33G, G36A, U87A
B5: chr16:45382771:45382772:-_ENSMUSG00000022661_ENSMUST00000163230|mus_mus|mus_mus_mus_hu_True|8_8 (ssRNA)
RNA: B3 RNA with A27G, G30C, U31A, A33G, G36A
B6: chr16:45382771:45382772:-_ENSMUSG00000022661_ENSMUST00000163230|mus_mus|mus_mus_mus_hu_True|8_38 (ssRNA)
RNA: B3 RNA with A27G, G30C, U31A, A33G, G36A, U105G, A106C
B7: chr14:62207507:62207508:+_ENSG00000100644_ENST00000337138|hu_mus|FALSE|FALSE (ssRNA)
RNA: GGGAGUUCUACAGUCCGACGAUCUGACAACUGAUCAAAGGAACGUAACUGGAAAUCAUCAUCCAUUGGGAUAUAGGGAGCCAGCAUCUCCAAAUCUAAAUCAGUGUCCUGAGUUGAAAAUGGAUUCUUUGCCUCUGUGUCUUCCAACAGAGGAUUGAGCAUCA
B8: chr9:95013113:95013114:-_ENSG00000196305_ENST00000443024|hu_hu|hu_hu_hu_mus_False|28_58 (ssRNA)
RNA: GGGAGUUCUACAGUCCGACGAUCCUCAGUCAGAAAGGGCGUGUAAGGGGCCAUCAGUCUGCACAGAGAAAGCAGGACACUAAACAAUGUCUCCAGAGCCAUGACACAAUCCUCCAUCCCACUCUCACCCUUUAACCUCCUCCUCAACAGAGGAUUGAGCAUCA
B9: chr9:14812383:14812384:-_ENSMUSG00000031934_ENSMUST00000164273|mus_mus|FALSE|FALSE (ssRNA)
RNA: GGGAGUUCUACAGUCCGACGAUCAUAGCUCAAGUAGAUACAUGCCAACAGUAUAACCACAAAUGUCACCAGCCGGCAGCUAAUGUAUUUCAUGAUUAAAUGACUAGAGUUCUUUUUUGUCUUCAAGUACUGCUCCACGAUUGGCAACAGAGGAUUGAGCAUCA
B10: chr5:128448638:128448639:+_ENSG00000066583_ENST00000173527|hu_mus|hu_hu_hu_mus_False|48_58 (ssRNA)
RNA: GGGAGUUCUACAGUCCGACGAUCGGCACUCGCCUUAAUUAGGUUCUGAAUUUCCUUGAACUUCGGGUGGUCUUUGUCAGCUACCAGCUGAAGCAGAACAGCCUCACUAGUGGUCACGAUGAUCCCAGUGCGGGCAAGACGCUCCAACAGAGGAUUGAGCAUCA
B11: chr10:121347744:121347745:-_ENSG00000151923_ENST00000436547|hu_mus|FALSE|FALSE (ssRNA)
RNA: GGGAGUUCUACAGUCCGACGAUCCGAUCUGACUGAAUAACUGAAGAAUAAGGACUUCUGUCACAUCUCUGGAGAGGUUACCUACGUAUAGAGUCCGGGGCUGUCCGUCGUCUUCCAUCAUGGUGGGUGCGACGGAGUGAUCCCCAACAGAGGAUUGAGCAUCA
B12: 89385701_89385821_685_3pUTR_ENSMUSG00000031652_ENSMUST00000034074|mouse|control|control (ssRNA)
RNA: GGGAGUUCUACAGUCCGACGAUCUCUGCGUGGGCUUCAACAAACUGUCUGAAUUCCCGUUUGAUUUCCGACUCUCUCUGAUUACUGGGGAGGUUCUCGUUGCUCUCAAAGAGCUUCACAAACUGCUGAAUGUGACUCCUGGCCCAACAGAGGAUUGAGCAUCA
B13: chr19:16212804:16212805:+_ENSG00000167460_ENST00000300933|hu_mus|hu_hu_hu_mus_False|8_88 (ssRNA)
RNA: GGGAGUUCUACAGUCCGACGAUCAACAAUUCUGGAGUGAAGGAAAGCAUCAAGGAUGAACAGCAUUAAAGCUCAGUCAGAAGGCACAUGGGCAACAAUGAUCACCCCAGCAUUCUCGCUUGGAAUGUGCUUGAGAAAUCUGUUCAACAGAGGAUUGAGCAUCA
B14: chr12:16048344:16048345:+_ENSG00000023734_ENST00000419869|hu_hu|hu_hu_hu_mus_True|8_8 (ssRNA)
RNA: GGGAGUUCUACAGUCCGACGAUCAGAUCGUCCAUAAGUAAUAACCAAAAUCUCUCCUUCAGGAAUAUACUCCAUGCUGCUAACAGACAUAUUAAAAUUCAGAGAUUUCACUUCUGUCAUUGUGGCAUGAUCCCAAAGCCGAACCAACAGAGGAUUGAGCAUCA
B15: chr1:130171486:130171487:+_ENSMUSG00000026353_ENSMUST00000027592|perfect_dup|motif|central (ssRNA)
RNA: GGGAGUUCUACAGUCCGACGAUCUGUGGAUGUGGCUCUUGCUGAAGUCUGUGCAGGAGGAGGAUUGCUAAAUAAAAAAUUGCGGAUUAAUCUCCAUAUGGCCAGGAAUGGAUAAAGCACCGUCCCCAGUAAUGUCCAAAUGUCCAACAGAGGAUUGAGCAUCA
B16: chr1:130171486:130171487:+_ENSMUSG00000026353_ENSMUST00000027592|perfect_dup|motif|central (ssRNA)
RNA: GGGAGUUCUACAGUCCGACGAUCUGACGAUGUUACUCUCACUGAAGUCUGUGUGGGAGGCGGAUUACUAAACAAGAAAUUGCGGAUUAAUCUCCAGAUGGCAAGGAAUGGAUAAAGCACUGUUCCCAACAAGGUCCAAAUGUCCAACAGAGGAUUGAGCAUCA
B17: chr1:130171486:130171487:+_ENSMUSG00000026353_ENSMUST00000027592|perfect_dup|FALSE|FALSE (ssRNA)
RNA: B16 RNA with G83U, G84A
B18: chr1:130171486:130171487:+_ENSMUSG00000026353_ENSMUST00000027592|perfect_dup|FALSE|FALSE (ssRNA)
RNA: B15 RNA with G83U, G84A

Changes are numbered by the printed parent chain. In all, about 24,000 sequences were measured (“enrichment r”: median about 0.99, highest 2% from about 3.7 on). The sample holds the highest values, similar sequences and a random draw of the others, so the mix is not that of the screen.

In the experiment the target is T1, UNK ZnF1-3. The experiment can be described thus: nsRBNS (natural sequence RNA bind-n-seq); RBNS binding buffer (assumed for nsRBNS): 25 mM Tris pH 7.5, 150 mM KCl, 3 mM MgCl2, 0.01% Triton X-100, 500 ug/ml BSA, 20 U/ml SUPERase-In, 4 C; UNK is unkempt and MSI1 is Musashi-1; names of the RNAs are library labels; protein concentration not given here; high values mean tight binding.
Molecule B1 returned a binding signal of 0.554 enrichment R.
Molecule B2 returned a binding signal of 0.974 enrichment R.
The figure for B3 is 3.42 enrichment R; for B4 it is 5.59 enrichment R.
Molecule B5 yielded a binding signal of 3.98 enrichment R.
As for B6, the binding signal is 3.88 enrichment R.
The same measure for B7: 1.17 enrichment R; for B8: 1.38 enrichment R; for B9: 0.953 enrichment R.
The figure for B10 is 0.822 enrichment R.
The figure for B11 is 0.644 enrichment R; for B12 it is 0.876 enrichment R.
B13 registered a binding signal of 1.57 enrichment R.
The same measure for B14: 1.38 enrichment R.
As to B15, the binding signal stood at 3.3 enrichment R.
As for B16, the binding signal amounted to 3.3 enrichment R.
With B17, the binding signal came to 4.56 enrichment R.
The figure for B18 is 4.56 enrichment R.
